LANA-H2B inh – blocks KSHV LANA binding to histone H2A/H2B; cell-free LANA-H2A/H2B peptide, fluorescence polarization; inhibition, % (concentration not given with the values); Q9QR71; 0.6% of 320,000 active; AID 2629; in the data active = inhibition mostly above about 10%, no sharp cut-off; inactive = mostly below about 6.7%
IDE act – IDE (human) activation, cell-based. P14735. HEK cells, FAbeta-B cleavage, fluorescence polarization; 0% vehicle, 100% cell-free pure enzyme wells. activation, % at 5.96 µM. 0.073% of 340,000 active. AID 493087;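 active = activation above the mean of all tested compounds plus 3 SD, set per screening campaign, cut at about 17% in these data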
IDE cell inh – inhibitors of human insulin-degrading enzyme in cells; HEK cells, FAbetaB cleavage, fluorescence polarization; inhibition, % at 5.59 µM; 0.41% of 320,000 active; AID 434962;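 active = percent inhibition above the average of all tested compounds plus 3 SD, set per screening campaign, cut at about 16% in these data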;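 also: IDE supplied by intact live HEK cells; FP after avidin binding of uncleaved biotin substrate so inhibition keeps polarization high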
HDAC3 inhib – inhibitors of human histone deacetylase 3. inhibition, % at 8.3 µM. O15379. AID 2718. recombinant HDAC3, fluorogenic peptide/trypsin coupled, fluorescence. 0.15% of 320,000 active; in the data active = inhibition above about 26%, passing the limit was not always enough; inconclusive = no clear call, values can overlap the other calls
Target sequence (O15379 whole entry, looked up): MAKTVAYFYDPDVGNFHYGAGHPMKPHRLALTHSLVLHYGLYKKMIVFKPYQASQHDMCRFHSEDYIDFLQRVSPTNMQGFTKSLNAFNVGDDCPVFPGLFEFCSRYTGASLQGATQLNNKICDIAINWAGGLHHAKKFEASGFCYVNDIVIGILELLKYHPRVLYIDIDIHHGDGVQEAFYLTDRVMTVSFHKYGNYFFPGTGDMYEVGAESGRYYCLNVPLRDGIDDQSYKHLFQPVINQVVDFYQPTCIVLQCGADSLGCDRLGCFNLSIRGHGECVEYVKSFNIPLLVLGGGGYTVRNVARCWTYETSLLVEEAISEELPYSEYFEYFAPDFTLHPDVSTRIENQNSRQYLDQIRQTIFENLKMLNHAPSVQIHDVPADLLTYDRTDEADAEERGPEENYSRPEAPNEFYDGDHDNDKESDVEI
Each line names hits and unclear results; the compound was inactive in the other large screens; ! = not confirmed by another sample. Only some compounds are listed: those with a hit (about 1.1% of all), similar ones and a draw of the others.

COCCCNC1=C(Cl)C(=O)c2ccccc2C1=O	none
C=CC[C@@H](CC(=O)N[C@H](CO)Cc1ccccc1)C(=O)N[C@H](COC(=O)[C@@H](CC=C)CC(=O)OC(C)(C)C)Cc1c[nH]c2ccccc12	none
CCOC(=O)N1CCC(NC(=O)c2cc(S(=O)(=O)N3CCOCC3)ccc2F)CC1	none
O=c1c2ccccc2nc2c3ccccc3c(NCCN3CCOCC3)nn12	none (no result: IDE act)
CCOC(=O)c1c(C)[nH]c(C)c1C(=O)CSc1nc2ccccc2c(=O)n1-c1ccc(C)cc1	HDAC3 inhib 31.5
C=CCC[C@H](Cc1ccc(F)cc1)C(=O)OC[C@@H](Cc1c[nH]c2ccccc12)NC(=O)[C@@H](CC=C)CC(=O)N(CCO)Cc1ccccc1	HDAC3 inhib 40
COc1ccc(-c2nn(CCC#N)cc2C(=O)Nc2cccc(C(=O)O)c2)cc1[N+](=O)[O-]	LANA-H2B inh 15
NC(=O)c1ccc[n+](CC(=O)c2ccc(F)cc2)c1	none
COc1ccc(CCNC(=O)CS(=O)Cc2nc(-c3ccccc3Cl)oc2C)cc1OC (stereo not drawn)	LANA-H2B inh 17.0
O=C(NC(CO)C(O)c1ccc([N+](=O)[O-])cc1)C(Cl)Cl (stereo not drawn)	none
CN1C(C(=O)Nc2ccccn2)=C(O)c2sccc2S1(=O)=O	LANA-H2B inh 39.4!
C#CCOCCOCCOCCNc1nc(N2CCN(C(=O)CCCCCCCCCCNC(=O)Cn3cc(CCCCCN)nn3)CC2)nc(N2CCN(C(=O)CCCCCCCCCCNC(=O)[C@H](CO)n3cc(CCCCCN)nn3)CC2)n1	none
O=c1[nH][nH]c(=S)n1C1CCCCC1	HDAC3 inhib 32.1 (no result: IDE act)
O=C(NCC1CCCO1)c1cccc(S(=O)(=O)Nc2ccc(F)cc2)c1 (stereo not drawn)	LANA-H2B inh 63.0
COC(=O)Cn1c(=NC(=O)c2sc3ccccc3c2Cl)sc2cc(S(N)(=O)=O)ccc21	IDE cell inh 20
C=CCc1c(O)nc(SCC(=O)c2ccccc2)[nH]c1=O	HDAC3 inhib 37
O=C(CNC(=O)c1ccccc1F)NCCN1C(=O)S/C(=C\c2ccc3c(c2)OCO3)C1=O	LANA-H2B inh 28.0
CC[C@@H]1C/C=C\Cc2ccccc2[C@@H](C(=O)C[C@H](O)CC(C)=O)OC1=O	LANA-H2B inh active
CNc1cc(N2CCN(S(=O)(=O)N(C)C)CC2)ccc1[N+](=O)[O-]	none
O=C(CSc1nc(CCC2CCCC2)nc2ccccc12)NCc1ccc2c(c1)OCO2	LANA-H2B inh 14.8
Cc1ccccc1NC(=O)CSC(N)=O	none
O=C(CNS(=O)(=O)c1ccc(F)cc1)N1CCCC1	none (no result: IDE act)
COc1ccc(CNc2nc3ccccc3n2CCN2CCOCC2)cc1	IDE act 18
Cc1oc(-c2cccs2)nc1CN1CCC(CO)(CCOc2ccccc2)CC1	LANA-H2B inh 13.4
O=C(CN1CCC(C(=O)c2ccc(Cl)cc2)CC1)NC1CCCC1	HDAC3 inhib inconclusive
COC(=O)c1ccc(C(=O)Nc2cc(Cl)ccc2Cl)cc1NC(=O)c1ccc(N(C)C)cc1	none
Cc1cc(/C=C2\SC(=S)N(C)C2=O)c(C)n1-c1ccc(O)cc1	none
O=[N+]([O-])c1ccccc1S(=O)(=O)N(CC1CO1)c1ccccc1 (stereo not drawn)	LANA-H2B inh 13.5
COC(=O)C(C(=O)OC)c1ncccc1[N+](=O)[O-]	IDE act 17.8
CC1C/C(=C/c2ccncc2)C(=O)/C(=C/c2ccncc2)C1 (stereo not drawn)	none
Cc1noc(C)c1NC(=O)Nc1ccc2c(c1)C(=O)N([C@H](C)CO)C[C@H](C)[C@H](CN(C)C)O2	LANA-H2B inh 46.2
CCOC(=O)N1CCC(NC(=O)c2cc(C(=O)Nc3ccc(S(=O)(=O)N4CCOCC4)cc3)ccc2CO)CC1	LANA-H2B inh 17
COc1cccc(C2CC(c3ccccc3Cl)Nc3nc(N)nn32)c1 (stereo not drawn)	none
O=C(Nc1ccc(Cl)c(Cl)c1)c1ccc(Cl)c(Cl)c1	none (no result: HDAC3 inhib)
COC(=O)c1ccc(-n2c(C)ccc2-c2ccccc2)cc1	none
CCC(C)OC(=O)C1=C(C)NC2=C(C(=O)C(C(=O)OC)C(C)C2)C1c1ccc(N(C)C)cc1 (stereo not drawn)	IDE act 17.4
COc1ccc(-c2cn(-c3ccc(C)cc3C)c(=O)[nH]2)cc1OC	none
COc1ccc(Cl)cc1NC(=O)c1ocnc1C	LANA-H2B inh 18
Cc1ccc[n+](CC(=O)c2ccc(Cl)cc2)c1	none
CCCCCCCC/C=C\CCCCCCCC(=O)NCCc1ccc(O)c(O)c1	IDE act 17.4
CC(C)OC(=O)CC(=O)c1sc2nc3c(cc2c1N)CN(C)CC3	LANA-H2B inh 74.3 (no result: IDE act)
N#CC(C#N)=C1C=C2C=C(N3CCOCC3)CCC2CC1 (stereo not drawn)	IDE act 58.4 (no result: LANA-H2B inh, IDE cell inh, HDAC3 inhib)
Nc1cc(N)nc(CS)n1	none
C[C@H](CO)N1C[C@H](C)[C@@H](CN(C)C(=O)Nc2ccc(C(F)(F)F)cc2)Oc2ccc(NC(=O)Nc3ccccc3)cc2C1=O	LANA-H2B inh 143.2
O=C(/C=C/c1ccccc1)c1ccc2c(c1)OCO2	none
COc1ccc2c(=O)c(-c3cnn(-c4ccccc4)c3)c(C)oc2c1	LANA-H2B inh 22.0
Cc1ccc2c(CC(=O)O)coc2c1C	none
N#CC(C#N)=C1C=C2C=C(N3CCCCCC3)CCC2CC1 (stereo not drawn)	IDE act 46.9 (no result: LANA-H2B inh, IDE cell inh, HDAC3 inhib)
COc1ccc(N=C2NC(=O)S/C2=C\c2ccc(N(C)C)cc2)cc1	IDE cell inh 30
COc1cc(NC(=O)CSc2nnc(NC(C)C)s2)cc(OC)c1OC	none
CN(c1cccc(Cl)c1)S(=O)(=O)c1cccc(C(=O)NCc2ccncc2)c1	LANA-H2B inh 53.4
COc1ccccc1NC(=O)CSC(N)=O	HDAC3 inhib 63.1
COc1ccc(CCNCC(O)COc2ccc(OC)cc2C(C)(C)C)cc1 (stereo not drawn)	HDAC3 inhib inconclusive
OCCO	none (no result: LANA-H2B inh, HDAC3 inhib)
CCCCn1c(SCC(=O)N2CCC(C)CC2)nc2ccsc2c1=O	none
O=C(NC(C(=O)N/N=C/c1ccncc1)c1n[nH]c(=O)c2ccccc12)c1ccccc1 (stereo not drawn)	none
COc1cccc(CNC(=O)c2ccccc2-c2ccccc2C(=O)O)c1	none
Cc1ccc(S(=O)(=O)CCC(=O)OCC(=O)NC(C)c2ccccc2)cc1 (stereo not drawn)	LANA-H2B inh 183
CCN(c1ccccc1)S(=O)(=O)c1ccc(N2CCN(c3ccc(OC)cc3)CC2)nc1	IDE act 26.3
Cc1cc(C(=O)COC(=O)CCc2nc3ccccc3s2)c(C)n1C	LANA-H2B inh 12.5
Cc1ccc(NC(=O)C(OC(=O)c2ccc(O)cc2)c2ccccc2)cc1Cl (stereo not drawn)	none
